# According to PubChem BioAssay AID652104 (National Center for Advancing Translational Sciences (NCATS), 2013):
# Screen size: about 410,000 compounds; about 7,200 (1.8%) were called active. About 7% were inconclusive and are not listed. This excerpt belongs to a sample that is enriched for actives. Unmarked numbers belong to inactive results. Calls come from the whole dose curve; as a rule, active = well fitted activation curve with a large enough effect; inconclusive = small, poorly fitted or top-dose-only effect, or another doubt; inactive = no such curve, though single readings can be large or run the other way.
# Assay: qHTS of TDP-43 Inhibitors; note: nearly all actives have a fitted effect of over 50% in size; for growth rescue (activation): % of control where 0% means no effect
# Conditions: TDP-43 expressing yeast growth rescue, BacTiter-Glo, 24 h; series mostly up to 46.1 µM; growth rescue (activation): at the top concentration
# Outline: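 Luminescence from BacTiter-Glo reports growth of TDP-43-expressing yeast after 24 hr at 30 deg C with compound. Cells were raffinose-pregrown to mid-log, then seeded in galactose medium at OD600=0.02.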
# Potency is the fitted concentration of half-maximal effect.
SMILES,growth rescue (activation),Potency
O=C(NNC1CC(=O)N(c2cccc(Cl)c2)C1=O)c1cccnc1 (stereo not drawn),-2.69%,
O=C(O)C1CCN(c2ccc([N+](=O)[O-])cc2[N+](=O)[O-])CC1,-6.44%,
C=C1C(=O)OC2C1CCC(C)=CCCC1(C)OC21 (stereo not drawn),,14.1 µM (active)
COc1ccc(-c2cn3nc(N4CCC(C(=O)Nc5cccc(C)c5C)CC4)sc3n2)cc1,6.6%,
O=S1(=O)CC(N2CCC(Cc3ccccc3)CC2)CN1Cc1ccccc1 (stereo not drawn),9.43%,
Cc1c(Br)ccc(NC(=O)COc2ccccc2C(N)=O)c1C,10.9% [at 9.22 µM],
O=C(Nc1cc(C(F)(F)F)ccc1Cl)c1nc2ccccc2nc1N1CCCCC1,23.3%,
CCCCc1nn2c(=O)cc(COC(=O)c3ccc(NC(=O)c4ccccc4C)cc3)nc2s1,6.4%,
CCn1c(SCC(=O)Nc2ccccc2F)nc2c(c1=O)SC(C)C2 (stereo not drawn),,35.5 µM (active)
COc1ccc(NC(=O)C2Cc3c(-c4cccc(NC(C)=O)c4)ccnc3O2)cc1OC (stereo not drawn),10.1%,
CSc1cccc(NC(=S)N(C(C)C)C(C)c2ccccn2)c1 (stereo not drawn),-6.51% [at 9.22 µM],
Cc1cccc(N2CCN(S(=O)(=O)c3ccc4[nH]c5c(c4c3)CCCCC5)CC2)c1C,-17.8%,
CC(C)(C)c1ccc(Oc2ccc(N)cc2)cc1,,35.5 µM (active)
O=C(Oc1cccc(C(=S)N2CCOCC2)c1)c1cccc(Cl)c1,,12.6 µM (active)
CC(=O)Nc1cnc(-c2ccc(O)cc2C)cn1,21.2%,
CCOc1ccc(CNCc2c(C(=O)O)c(C)n(Cc3cccc(OC)c3)c2C)cc1OC,20.8%,
COC(=O)c1ccc2nc(-c3ccc(C)cc3)c(Cc3ccc(OC)cc3C)n2c1,22.3%,
O=C(CSc1nccn1-c1cccc(F)c1)NC1CCCC1,12.2%,
Cc1cc2oc(C(=O)N(Cc3ccc(Cl)cc3)Cc3ccco3)c(C)c2cc1Cl,17.3%,
O=C(Cn1c(=O)n(-c2ccc(F)cc2)c(=O)c2sccc21)Nc1cccc(C(F)(F)F)c1,7.37%,
Cc1nn(C(C)C(=O)NCCc2ccccc2)c(=O)c2c1sc1ccccc12 (stereo not drawn),7.28%,
O=C(CN1C(=O)CCn2nc(-c3ccccc3)cc21)NCc1ccccc1,18.2% [at 9.22 µM],
CCS(=O)(=O)N1CCN(C(=O)c2cccs2)CC1,3.6%,
